Targets with a hit are over-represented here; the source holds about 8,800 in all. About 0.5% of all pairs of compound and target were hits.
What was measured:
Experiment in all cases: log2 fold change, soluble protein after heating vs DMSO (PISA); higher = thermal stabilisation; K562 lysate, 10 uM; active = over 0.2 and 3.5 SD of the protein, either way, in both replicates (recomputed)
erlotinib = compound: C#Cc1cccc(Nc2ncnc3cc(OCCOC)c(OCCOC)cc23)c1 [erlotinib]
Procedure, shortened: (§1)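 Quantification was by TMTpro 16plex LC-MS/MS with equalised channel sums, applied to the supernatant after 21,000xg for 90 min. Samples were crude K562 extract at 1 mg/mL protein in PBS pH 7.4 with 1 mM MgCl2, treated with 10 μM compound for 30 min, heated for 3 min across 48°C-58°C, pooled and brought to 0.5% NP-40 at 4°C. Values are log-two fold changes in thermal stability relative to solvent controls, from duplicates.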

[1] = compound: C1=CC(=CC=C1C2=NC3=C(N2)C=C(C=C3)C(=O)N)OC4=CC=C(C=C4)Cl
Procedure, shortened: as §1

[2] = compound: C1=CC=C(C=C1)C2=NC(=C(N2)C3=CC=NC=C3)C4=CC(=C(C=C4)Cl)O
Procedure, shortened: as §1

IRAK-1-4 Inhibitor I = compound: C1COCCN1CCN2C3=CC=CC=C3N=C2NC(=O)C4=CC(=CC=C4)[N+](=O)[O-] [IRAK-1-4 Inhibitor I]
Procedure, shortened: as §1

[3] = compound: CC(=O)c1cnc2ccc(-c3cc(Cl)c(O)c(Cl)c3)nc2c1N[C@H]1CC[C@H](CN(C)C)CC1
Procedure, shortened: as §1

ralimetinib = compound: CC(C)(C)Cn1c(N)nc2ccc(-c3[nH]c(C(C)(C)C)nc3-c3ccc(F)cc3)nc21 [ralimetinib]
Procedure, shortened: as §1

[4] = compound: CC(C)(O)CC(=O)NCCn1ccc2ncnc(Nc3ccc(Oc4cccc(C(F)(F)F)c4)c(Cl)c3)c21
Procedure, shortened: as §1

[5] = compound: CC(C)C1=C2N=C(C=C(N2N=C1)NCC3=CC=CC=C3)NCCCCCCN
Procedure, shortened: as §1

[6] = compound: CC1=C(C(CC(=O)N1)C2=CC=C(C=C2)C(F)(F)F)C(=O)NC3=C(C=C4C(=C3)C=NN4)F
Procedure, shortened: as §1

[7] = compound: CC1=C(C2=C(C=C1)C(=O)C3=CC=CC=C3N2CCCN)C
Procedure, shortened: as §1

[8] = compound: CC1=C(C=C(C=C1)NC(=O)C2=CC(=CC=C2)N(C)C)NC(=O)C3=CC=C(C=C3)O
Procedure, shortened: as §1

[9] = compound: CC1=CC=C(C=C1)SC2=C3C=C(SC3=CN=C2)C(=O)N
Procedure, shortened: as §1

[10] = compound: C/C(=N\NC(=O)C1=CC(=CC=C1)S(=O)(=O)N2CCOCC2)/C3=C(C=CC(=C3)Cl)O
Procedure, shortened: as §1

[11] = compound: C1=CC2=C(C=CC(=C2)/C=C\3/C(=O)NC(=NCC4=CC=CS4)S3)N=C1
Procedure, shortened: as §1

[12] = compound: C1=CC2=NC=CN=C2C=C1/C=C/3\C(=O)NC(=O)S3
Procedure, shortened: as §1

[13] = compound: C1=CC=C2C(=C1)C3=NNC4=CC=CC(=C43)C2=O
Procedure, shortened: as §1

[14] = compound: C1CCN(C1)C(=O)NC2=CC=CC(=C2)NC3=NC=C(C(=N3)NCCC4=CN=CN4)Br
Procedure, shortened: as §1

[15] = compound: C1CN(CCC1(CC2=CC=C(C=C2)Cl)N)C3=NC=NC4=C3C=CN4
Procedure, shortened: as §1

ibrutinib = compound: C=CC(=O)N1CCC[C@@H](n2nc(-c3ccc(Oc4ccccc4)cc3)c3c(N)ncnc32)C1 [ibrutinib]
Procedure, shortened: as §1

[16] = compound: CC1=C(C=C(C=C1)NC(=O)C2=CC(=CC=C2)C(C)(C)C#N)NC3=CC4=C(C=C3)N=CN(C4=O)C
Procedure, shortened: as §1

Measured: log2 fold change

EIF2AK3 (UniProt Q9NZJ5)
Chain of UniProt Q9NZJ5 (Q9NZJ5 whole entry, looked up): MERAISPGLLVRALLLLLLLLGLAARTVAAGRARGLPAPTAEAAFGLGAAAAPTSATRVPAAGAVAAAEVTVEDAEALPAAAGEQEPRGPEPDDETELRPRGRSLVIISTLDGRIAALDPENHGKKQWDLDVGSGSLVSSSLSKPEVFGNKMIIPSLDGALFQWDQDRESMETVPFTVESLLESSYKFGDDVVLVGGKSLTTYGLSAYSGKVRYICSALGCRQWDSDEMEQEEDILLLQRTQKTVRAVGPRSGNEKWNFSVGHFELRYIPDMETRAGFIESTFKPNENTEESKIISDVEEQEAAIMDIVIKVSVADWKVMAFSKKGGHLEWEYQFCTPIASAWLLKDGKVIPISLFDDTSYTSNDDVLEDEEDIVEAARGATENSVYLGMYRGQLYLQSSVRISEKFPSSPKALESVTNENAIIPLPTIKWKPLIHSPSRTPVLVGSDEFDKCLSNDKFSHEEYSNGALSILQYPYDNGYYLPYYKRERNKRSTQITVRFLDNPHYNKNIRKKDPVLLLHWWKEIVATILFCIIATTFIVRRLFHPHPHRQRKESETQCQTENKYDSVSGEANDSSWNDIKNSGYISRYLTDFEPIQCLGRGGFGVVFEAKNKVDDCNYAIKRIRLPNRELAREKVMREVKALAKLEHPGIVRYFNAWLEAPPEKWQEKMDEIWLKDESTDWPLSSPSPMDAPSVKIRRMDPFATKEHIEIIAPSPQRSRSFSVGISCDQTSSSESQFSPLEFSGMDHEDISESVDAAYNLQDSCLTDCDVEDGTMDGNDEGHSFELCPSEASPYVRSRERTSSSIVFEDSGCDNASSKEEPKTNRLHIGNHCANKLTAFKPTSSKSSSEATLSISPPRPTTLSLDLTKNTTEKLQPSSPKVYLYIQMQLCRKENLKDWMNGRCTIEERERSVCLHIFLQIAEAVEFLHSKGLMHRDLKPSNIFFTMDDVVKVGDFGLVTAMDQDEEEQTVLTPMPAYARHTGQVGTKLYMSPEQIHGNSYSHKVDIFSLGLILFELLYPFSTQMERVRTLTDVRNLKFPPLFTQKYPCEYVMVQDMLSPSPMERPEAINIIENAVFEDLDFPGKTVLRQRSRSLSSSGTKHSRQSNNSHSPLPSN
inactive: erlotinib -0.014 | [1] 0.015 | [2] -0.049 | IRAK-1-4 Inhibitor I -0.044 | [3] 0.003 | ralimetinib 0.039 | [4] -0.191 | [5] 0.012 | [6] -0.052 | [7] 0.037 | [8] -0.061 | [9] -0.07

GCA (UniProt P28676)
Chain of UniProt P28676 (P28676 whole entry, looked up): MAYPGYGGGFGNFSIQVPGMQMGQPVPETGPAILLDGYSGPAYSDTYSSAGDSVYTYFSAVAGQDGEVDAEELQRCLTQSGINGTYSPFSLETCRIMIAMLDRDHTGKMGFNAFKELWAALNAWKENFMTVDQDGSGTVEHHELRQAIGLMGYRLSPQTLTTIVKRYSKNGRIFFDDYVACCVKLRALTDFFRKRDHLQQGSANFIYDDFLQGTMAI
inactive: erlotinib -0.115 | [1] -0.037 | [3] -0.134 | [5] 0.191 | [6] 0.173 | [9] 0.123

EPB41, A0A2R8Y783
inactive: [10] -0.136 | [11] 0.09 | [12] -0.058 | [13] 0.017 | [14] -0.001 | [15] 0.346 | ibrutinib 0.196 | [3] 0.093 | [7] 0.057 | [9] 0.034

DUSP22 isoform 2 (UniProt Q9NRW4)
inactive: erlotinib -0.016 | [10] 0.157 | [1] 0.007 | [11] 0.075 | [12] 0.051 | [2] 0.035 | [13] 0.143 | IRAK-1-4 Inhibitor I -0.028 | ibrutinib -0.059 | [3] 0.043 | ralimetinib 0.007 | [4] 0.02 | [5] -0.092 | [6] 0.177 | [7] -0.046 | [8] 0.081 | [9] 0.007

FTSJ1 isoform 2 (UniProt Q9UET6)
Chain of UniProt Q9UET6 (Q9UET6 whole entry, looked up): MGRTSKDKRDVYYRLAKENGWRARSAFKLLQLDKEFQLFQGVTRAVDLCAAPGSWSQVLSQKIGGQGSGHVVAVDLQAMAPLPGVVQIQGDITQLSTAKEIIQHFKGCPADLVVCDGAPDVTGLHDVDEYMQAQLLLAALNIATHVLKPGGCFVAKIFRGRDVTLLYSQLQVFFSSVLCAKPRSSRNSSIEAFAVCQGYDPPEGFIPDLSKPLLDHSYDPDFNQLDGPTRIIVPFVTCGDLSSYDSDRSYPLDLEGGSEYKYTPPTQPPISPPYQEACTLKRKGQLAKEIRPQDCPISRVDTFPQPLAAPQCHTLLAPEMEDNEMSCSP
inactive: [10] -0.149 | [11] 0.055 | [13] -0.039 | [14] 0.051 | [15] 0.059 | [3] 0.026 | [9] 0.001

DYRK1A isoform 2 (UniProt Q13627)
inactive: erlotinib -0.064 | [1] -0.476 | [12] 0.247 | [2] 0.069 | IRAK-1-4 Inhibitor I -0.595 | ibrutinib -0.063 | ralimetinib 0.085 | [4] -0.241 | [5] 0.005 | [16] 0.004 | [8] -0.081

FOXL2 (UniProt P58012)
Chain of UniProt P58012 (P58012 whole entry, looked up): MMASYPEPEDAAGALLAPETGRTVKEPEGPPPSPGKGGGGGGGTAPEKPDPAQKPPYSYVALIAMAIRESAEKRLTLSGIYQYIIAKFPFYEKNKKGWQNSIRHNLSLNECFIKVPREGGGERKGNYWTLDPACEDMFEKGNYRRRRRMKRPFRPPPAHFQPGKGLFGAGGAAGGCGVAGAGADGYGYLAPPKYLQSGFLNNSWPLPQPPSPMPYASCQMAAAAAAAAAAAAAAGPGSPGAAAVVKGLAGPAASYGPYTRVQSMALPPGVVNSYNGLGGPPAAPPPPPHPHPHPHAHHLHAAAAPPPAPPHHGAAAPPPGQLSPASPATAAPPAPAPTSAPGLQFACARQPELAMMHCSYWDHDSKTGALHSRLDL
inactive: erlotinib 0.274 | [1] -0.129 | [12] -0.006 | [2] -0.085 | [14] -0.024 | [15] 0.187 | IRAK-1-4 Inhibitor I 0.026 | ibrutinib -0.074 | [3] -0.065 | ralimetinib 0.264 | [4] -0.095 | [5] 0.161 | [7] -0.023 | [8] 0.02 | [9] -0.035

FAM53B (UniProt Q14153)
inactive: erlotinib 0.057 | [10] -0.087 | [1] -0.03 | [11] 0.015 | [12] -0.004 | [2] -0.047 | [13] -0.024 | [14] -0.034 | [15] 0.006 | IRAK-1-4 Inhibitor I 0.203 | ibrutinib 0.037 | ralimetinib -0.299 | [4] -0.084 | [5] 0.037 | [6] 0.098 | [7] 0.161 | [16] -0.07 | [8] -0.263

EWSR1 (UniProt H7BY36)
inactive: [10] -0.711 | [11] -0.346 | [12] 0.111 | [2] -0.208 | [13] -0.428 | [14] -0.011 | [15] -0.035 | IRAK-1-4 Inhibitor I -0.074 | ibrutinib -0.288 | ralimetinib -0.073 | [4] -0.052 | [7] -0.126 | [16] 0.071 | [8] 0.39

EPB41 isoform 4 (UniProt P11171)
inactive: erlotinib -0.128 | [1] -0.054 | [2] -0.012 | IRAK-1-4 Inhibitor I 0.002 | [3] 0.048 | ralimetinib -0.056 | [4] -0.018 | [5] 0.148 | [6] -0.012 | [16] 0.042 | [8] -0.001 | [9] -0.004

GC isoform 3 (UniProt P02774)
inactive: [10] 0.039 | [11] -0.019 | [2] -0.199 | [13] 0.012 | [14] 0.051 | [15] 0.055 | IRAK-1-4 Inhibitor I 0.15 | ralimetinib 0.051 | [7] -0.148 | [16] -0.087 | [8] -0.101
active: [4] -0.559

EIF3I (UniProt Q5TFK1)
inactive: [3] 0.266 | [6] -0.661 | [9] -0.059

GIPC3 (UniProt Q8TF64)
inactive: erlotinib -0.049 | [1] 0.091 | [12] -0.025 | [2] 0.063 | [14] 0.008 | [15] 0.139 | IRAK-1-4 Inhibitor I 0.101 | ibrutinib -0.021 | [3] -0.078 | ralimetinib -0.019 | [4] -0.011 | [5] 0.022 | [6] 0.282 | [7] -0.019 | [16] 0.185 | [8] -0.033 | [9] -0.13

DST isoform 3 (UniProt Q03001)
inactive: erlotinib 0.005 | [1] 0.181 | [12] -0.085 | [14] -0.034 | [15] -0.043 | ibrutinib 0.005 | [5] -0.01

EHHADH (UniProt Q08426)
inactive: erlotinib -0.05 | [1] 0.08 | [12] -0.029 | [2] 0.007 | [14] 0.045 | [15] -0.106 | IRAK-1-4 Inhibitor I -0.09 | ibrutinib 0.059 | [3] -0.023 | ralimetinib 0.021 | [4] -0.084 | [5] -0.016 | [6] -0.003 | [7] 0.128 | [16] -0.027 | [8] 0.031 | [9] 0.008

ELAVL4 (UniProt P26378)
inactive: erlotinib 0.073 | [10] 0.047 | [1] -0.063 | [11] -0.047 | [2] 0.015 | [13] 0.002 | [14] 0.029 | [15] 0.036 | IRAK-1-4 Inhibitor I -0.012 | [3] -0.04 | ralimetinib 0.065 | [4] 0.064 | [5] 0.026 | [6] -0.061 | [7] -0.01 | [16] -0.005 | [8] -0.026 | [9] 0.073

EPS8L2 (UniProt Q9H6S3)
Chain of UniProt Q9H6S3 (Q9H6S3 whole entry, looked up): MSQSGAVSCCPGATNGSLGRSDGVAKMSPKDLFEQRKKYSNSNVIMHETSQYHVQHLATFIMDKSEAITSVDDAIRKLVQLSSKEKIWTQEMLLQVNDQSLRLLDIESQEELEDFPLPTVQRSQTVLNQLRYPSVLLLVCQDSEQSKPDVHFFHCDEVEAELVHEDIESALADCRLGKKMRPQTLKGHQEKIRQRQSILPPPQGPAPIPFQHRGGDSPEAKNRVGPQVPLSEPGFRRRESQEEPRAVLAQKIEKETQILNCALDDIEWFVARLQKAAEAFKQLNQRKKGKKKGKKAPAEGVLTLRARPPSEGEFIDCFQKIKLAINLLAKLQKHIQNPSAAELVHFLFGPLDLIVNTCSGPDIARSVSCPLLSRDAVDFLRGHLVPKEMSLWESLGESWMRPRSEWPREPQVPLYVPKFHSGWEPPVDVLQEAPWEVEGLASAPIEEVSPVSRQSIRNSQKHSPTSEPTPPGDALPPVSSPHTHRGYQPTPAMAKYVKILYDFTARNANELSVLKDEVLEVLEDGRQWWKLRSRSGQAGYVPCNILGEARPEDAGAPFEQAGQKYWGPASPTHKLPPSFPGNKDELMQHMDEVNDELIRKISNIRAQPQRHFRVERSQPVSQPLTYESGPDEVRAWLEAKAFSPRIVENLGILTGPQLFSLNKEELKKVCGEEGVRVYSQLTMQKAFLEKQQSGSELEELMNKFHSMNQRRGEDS
inactive: erlotinib 0.082 | [1] 0.009 | [12] 0.037 | [2] 0.133 | [14] -0.108 | [15] 0.055 | IRAK-1-4 Inhibitor I -0.086 | ibrutinib -0.041 | [3] -0.026 | ralimetinib -0.028 | [4] -0.021 | [5] 0.002 | [6] 0.031 | [7] -0.002 | [16] -0.054 | [8] -0.084 | [9] 0.015

ESRRB isoform 1 (UniProt O95718)
inactive: erlotinib 0.1 | [12] -0.021 | [2] 0.016 | IRAK-1-4 Inhibitor I 0.236 | ibrutinib -0.047 | ralimetinib 0.035 | [4] -0.087 | [5] -0.187 | [8] 0.053
active: [1] -0.783

DTL (UniProt Q9NZJ0)
inactive: erlotinib 0.106 | [10] -0.053 | [1] 0.012 | [11] 0.067 | [12] -0.029 | [2] -0.002 | [13] -0.072 | IRAK-1-4 Inhibitor I 0.006 | ibrutinib 0.012 | ralimetinib 0.037 | [4] -0.024 | [5] -0.05 | [6] 0.041 | [7] -0.104 | [16] 0.071 | [8] -0.037

FAM204A (UniProt Q9H8W3)
Chain of UniProt Q9H8W3 (Q9H8W3 whole entry, looked up): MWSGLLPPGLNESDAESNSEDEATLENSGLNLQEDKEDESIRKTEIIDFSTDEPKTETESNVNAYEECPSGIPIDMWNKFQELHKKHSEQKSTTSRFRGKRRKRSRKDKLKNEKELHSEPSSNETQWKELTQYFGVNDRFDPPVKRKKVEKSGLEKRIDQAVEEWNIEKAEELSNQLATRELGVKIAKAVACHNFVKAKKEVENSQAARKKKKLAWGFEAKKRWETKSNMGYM
inactive: erlotinib -0.021 | [10] -0.018 | [1] -0.014 | [11] 0.11 | [2] 0.018 | [13] -0.008 | IRAK-1-4 Inhibitor I 0.01 | ralimetinib -0.12 | [4] 0.061 | [5] -0.117 | [16] 0.174 | [8] -0.002

EID1 (UniProt Q9Y6B2)
Chain of UniProt Q9Y6B2 (Q9Y6B2 whole entry, looked up): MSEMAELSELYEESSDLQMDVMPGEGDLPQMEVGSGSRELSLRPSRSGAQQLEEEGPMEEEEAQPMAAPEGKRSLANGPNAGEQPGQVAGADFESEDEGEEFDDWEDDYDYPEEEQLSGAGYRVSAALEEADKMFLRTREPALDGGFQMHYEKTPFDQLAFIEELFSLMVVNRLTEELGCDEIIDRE
inactive: erlotinib 0.089 | [1] -0.172 | [2] 0.096 | [14] 0.064 | [15] 0.091 | IRAK-1-4 Inhibitor I 0.044 | ralimetinib -0.06 | [4] -0.042 | [5] -0.173 | [6] 0.05 | [7] -0.116 | [8] -0.008

FNDC3A (UniProt Q9Y2H6)
inactive: erlotinib 0.198 | [1] 0.024 | [2] -0.112 | IRAK-1-4 Inhibitor I 0.04 | ralimetinib 0.118 | [4] -0.207 | [5] -0.093 | [6] 0.31 | [16] 0.027 | [8] 0.113

GAPVD1 (UniProt Q14C86)
Chain of UniProt Q14C86 (Q14C86 whole entry, looked up): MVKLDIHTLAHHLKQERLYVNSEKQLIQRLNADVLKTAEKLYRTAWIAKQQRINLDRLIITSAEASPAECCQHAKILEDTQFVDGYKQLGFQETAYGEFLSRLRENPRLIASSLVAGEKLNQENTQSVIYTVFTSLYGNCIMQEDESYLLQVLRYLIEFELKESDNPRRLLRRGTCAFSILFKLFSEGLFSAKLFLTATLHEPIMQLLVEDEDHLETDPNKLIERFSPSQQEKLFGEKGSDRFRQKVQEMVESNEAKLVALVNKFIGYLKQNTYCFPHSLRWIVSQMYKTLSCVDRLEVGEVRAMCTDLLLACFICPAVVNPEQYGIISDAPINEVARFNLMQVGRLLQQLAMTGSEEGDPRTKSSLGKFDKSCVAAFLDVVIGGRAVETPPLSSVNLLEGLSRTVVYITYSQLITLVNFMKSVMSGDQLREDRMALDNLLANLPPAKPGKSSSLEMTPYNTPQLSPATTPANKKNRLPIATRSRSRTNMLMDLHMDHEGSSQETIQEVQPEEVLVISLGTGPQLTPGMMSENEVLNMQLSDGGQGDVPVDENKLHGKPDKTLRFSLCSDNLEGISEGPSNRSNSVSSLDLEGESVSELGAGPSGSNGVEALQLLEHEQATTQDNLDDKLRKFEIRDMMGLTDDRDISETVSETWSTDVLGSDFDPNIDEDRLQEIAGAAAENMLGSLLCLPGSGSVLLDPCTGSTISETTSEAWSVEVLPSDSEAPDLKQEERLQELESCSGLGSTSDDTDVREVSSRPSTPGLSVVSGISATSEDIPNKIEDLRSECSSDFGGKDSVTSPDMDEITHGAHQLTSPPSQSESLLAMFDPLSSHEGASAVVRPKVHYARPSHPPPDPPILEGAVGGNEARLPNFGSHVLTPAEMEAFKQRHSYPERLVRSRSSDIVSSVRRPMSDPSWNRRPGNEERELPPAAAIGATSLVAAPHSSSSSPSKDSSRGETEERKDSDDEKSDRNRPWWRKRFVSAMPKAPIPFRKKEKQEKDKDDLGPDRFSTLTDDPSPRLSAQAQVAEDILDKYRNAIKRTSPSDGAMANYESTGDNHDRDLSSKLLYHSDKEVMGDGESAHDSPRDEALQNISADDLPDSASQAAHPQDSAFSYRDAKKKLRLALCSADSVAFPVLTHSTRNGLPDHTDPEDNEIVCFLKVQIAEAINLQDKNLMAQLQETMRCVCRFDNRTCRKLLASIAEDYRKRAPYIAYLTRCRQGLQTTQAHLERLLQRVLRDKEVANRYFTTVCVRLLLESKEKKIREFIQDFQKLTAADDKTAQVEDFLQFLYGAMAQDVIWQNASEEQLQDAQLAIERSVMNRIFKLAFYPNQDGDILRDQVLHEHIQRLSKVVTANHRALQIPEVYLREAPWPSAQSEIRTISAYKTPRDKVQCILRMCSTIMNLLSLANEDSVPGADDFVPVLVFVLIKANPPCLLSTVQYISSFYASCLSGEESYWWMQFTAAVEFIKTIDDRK
inactive: [12] -0.016 | ibrutinib 0.086 | [3] 0.317 | [9] -0.666

FBRSL1, A0A3B3IRR3
active: [16] -0.381
inactive: erlotinib -0.014 | [10] -0.021 | [1] 0.042 | [11] -0.03 | [12] 0 | [2] -0.028 | [13] -0.199 | [14] 0.043 | [15] -0.015 | IRAK-1-4 Inhibitor I -0.024 | ibrutinib 0.072 | ralimetinib 0.027 | [4] 0.008 | [5] -0.075 | [6] -0.01 | [7] 0.183 | [8] 0.012

FAM76B (UniProt Q5HYJ3)
Chain of UniProt Q5HYJ3 (Q5HYJ3 whole entry, looked up): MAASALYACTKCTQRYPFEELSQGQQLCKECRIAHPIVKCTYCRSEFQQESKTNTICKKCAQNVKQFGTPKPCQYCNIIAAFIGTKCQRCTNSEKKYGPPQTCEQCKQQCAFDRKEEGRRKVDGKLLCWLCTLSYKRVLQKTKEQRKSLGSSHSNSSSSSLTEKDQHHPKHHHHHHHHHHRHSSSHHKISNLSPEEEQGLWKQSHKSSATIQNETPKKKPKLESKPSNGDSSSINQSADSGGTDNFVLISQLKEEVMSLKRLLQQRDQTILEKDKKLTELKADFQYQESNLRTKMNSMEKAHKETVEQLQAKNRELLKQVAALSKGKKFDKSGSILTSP
inactive: erlotinib -0.027 | [10] -0.35 | [1] -0.016 | [11] -0.137 | [2] -0.053 | [13] 0.046 | [14] -0.019 | [15] 0.061 | IRAK-1-4 Inhibitor I -0.008 | [3] -0.025 | ralimetinib -0.005 | [4] -0.01 | [5] -0.06 | [6] -0.012 | [7] -0.02 | [16] 0.023 | [8] -0.002 | [9] -0.011

EIF2B5, A0A3B3ITK8
inactive: [3] 0.015 | [6] 0.037 | [9] -0.104
